Reference: ChEMBL document CHEMBL3988442, “University of Dundee, Small-Polar-MMV Screening Library” (2021)
The whole screen tested about 53,000 compounds, of which about 900 (1.7%) showed an effect of 50% or more. Shown is part of a subset that was picked to be rich in strong results.

The molecules below were run on Mycobacterium tuberculosis (assay: Cornell - Phenotypic assay to identify agents that inhibit growth of Mycobacterium tuberculosis). Settings: 10 mM as filed; unlikely as a test dose.
Format: functional
Design: scale not given: direction of the effect not stated beside the values

Compound	Percent Effect
Cc1cc(F)ccc1N1CCC(N2C[C@@H](CN(C)C)[C@@H](CO)C2)CC1	20.05%
CCc1ccc(C(COC)NC(=O)c2ccc(F)c(NC(C)=O)c2)o1 (stereo not given)	-34.26%
CC(C)Nc1oc(-c2ccc(S(=O)(=O)N(C)C)o2)nc1C#N	-45.52%
Cc1ccccc1OCCCNC(=O)C1(C)CC(=O)N2C=CC=CC2=N1 (stereo not given)	54.27%
CCc1cc(NC2CCOCC2)n2nc(C)c(C)c2n1	14.02%
CCC(O)Cn1nc(-c2ccc(C(=O)O)cc2)cc1-c1ccc(F)cc1 (stereo not given)	43.49%
NC(=O)c1cnc(NC2CCC(c3ccccc3)CC2)c(Cl)c1 (stereo not given)	57.03%
Cc1ccc(CC2CCCN2CC(=O)NCc2cccnc2)cc1 (stereo not given)	13.39%
O=C(NCC1CC1)C1CCC2(CCN(C(=O)c3ccoc3)CC2)O1 (stereo not given)	-8.481%
CCCc1cc(=O)[nH]c(-n2nc(C3CC3)cc2N)n1	107.6%
Cc1cnn(CCNCc2csc(COc3ccccc3)n2)c1	79.25%
COC1(CNC(=O)CCCc2ccccc2)CCSC1 (stereo not given)	-5.448%
COc1cc(C#N)ccc1OC12CCCN(CC1)C2 (stereo not given)	14.23%
CN1CCCC(c2cccc(-c3ccccc3F)n2)C1 (stereo not given)	55.32%
CC(=O)N1CCC[C@@H](NCc2c[nH]c3ccccc23)[C@@H]1c1ccc(C)s1.Cl	66.32%
Cn1cc(CN2CCC(c3ncc(Cl)cc3S(C)(=O)=O)CC2)cn1	39.28%
CO[C@@H]1CCN(C(=O)Cc2cccc(F)c2)[C@H]1Cc1cccnc1.O=C(O)C(F)(F)F	-8.358%
O=C(COc1ccccc1)N1CCCC1c1ccc[nH]1 (stereo not given)	85.82%
COCC[C@]1(O)CCN(Cc2nc(C)cs2)C[C@H]1C	-15.54%
O=C(CCSc1ccc2c(c1)OCCO2)NCC1CCS(=O)(=O)C1 (stereo not given)	-7.695%
COc1cccc(CN2CC[C@H](NC(C)=O)[C@@H](O)CC2)c1F	-15.13%
CC(=O)c1ccc(C(=O)NCc2cccnc2N2CCCC(O)C2)s1 (stereo not given)	26.17%

Compound	Percent Effect
CC(C)c1nc(-c2cc(C(=O)NCCCO)c3ccccn23)cs1	21.42%
CCOCC(=O)Nc1ncn(Cc2cccc(Br)c2)n1	-12.98%
CCCNc1nc(CS(=O)(=O)c2ccccc2)cs1	-0.8742%
Cn1cccc1C(O)CNC(=O)c1ccc2nsnc2c1 (stereo not given)	20.08%
CC(=O)c1c(C)nn(CC(=O)Nc2ccc(F)cc2)c1C	-30.72%
CN1CC2(CCCN(CCOCc3ccccc3)C2)OC1=O (stereo not given)	17.75%
COCCCN1C(=O)CC(N2CCN(c3ccc(F)cc3)CC2)C1=O (stereo not given)	4.554%
CCc1nc2ccccc2c(=O)n1CC1(O)CCN(CC(=O)OC)CC1	13.86%
O=C(O)c1cc(/C=C/c2cccc3ccccc23)ncn1	65.34%
CC1=C(C#N)C(=O)NC(=O)/C1=C\c1c(C)nn(-c2ccc(C)cc2)c1O	24.62%
Cc1ccc(N2C[C@H]3CCN(Cc4ccncc4)C[C@H]3C2)nn1.O=C(O)C(F)(F)F	-19.26%
COCCNc1ncc(-c2cc(C)no2)c(-c2ccco2)n1	-34.06%
CCCN(CC1COc2ccccc2O1)C(=O)CCN1C(=O)CCC1=O (stereo not given)	17.77%
CNc1[nH]nc(N)c1C(=O)Nc1ccc(OC)cc1	-4.193%
CC(C)N1CCCC1c1cc(CCO)[nH]n1 (stereo not given)	11.54%
CCc1ccc(S(=O)(=O)Nc2cc(OC)c(OC)cc2C(=O)O)s1	16.65%
Cn1ccc2cc(C(=O)NC3CCOC(C)(C)C3)ccc21 (stereo not given)	38.28%
COc1ccc2c(c1)C(=O)N(C)C1(CCN(CC=C(C)C)CC1)N2	0.8841%
O=C(CC1CCCC1)N1CCC(c2cc3ncccc3c(O)n2)CC1	-42.1%
CC(=O)N1CCCC(c2nc(N(C)C)ncc2-c2ccccc2)C1 (stereo not given)	12.04%
CC(=O)Nc1nc(C(=O)NC(C)c2ccc(C#N)cc2)cs1 (stereo not given)	12.08%
N#Cc1ccc(S(=O)(=O)Nc2ccccc2C#N)cn1	63.63%

Compound	Percent Effect
O=C(COCC1CC1)Nc1ncccc1O	-3.464%
COc1c(CNCc2nnc3n2CCCCC3)c(C)nn1C.Cl	31.65%
CC(=O)N1CCCC1CCc1ccc(Cl)nn1 (stereo not given)	30.13%
COc1ccccc1NC(=O)Cn1c(=O)nc(N)c2cc(C)sc21	-16.18%
O=C1CN([C@@H]2CC[C@@H](NS(=O)(=O)c3ccc(F)cc3)[C@H]2O)CCN1	42.43%
Cc1c[nH]c(CN(C)C(=O)[C@]23CNC[C@H]2CNC3)n1	-19.02%
Cc1nc[nH]c1CNCc1cccnc1N(C)C1CCCCC1	-125.1%
O=C(CC1CCCC1)N1CCOC(c2nc(-c3ncccn3)no2)C1 (stereo not given)	12.79%
CC(=O)Nc1nccn1Cc1ccccc1Cl	15.67%
c1cc(CN2CCC(Cc3noc(C4CC4)n3)CC2)c2c(c1)OCO2	11.43%
COc1ccnc(N2Cc3cnc(C(C)(C)C)nc3C2)n1	15.27%
Cc1csc2c(C3CCN(CCOc4ccccc4F)CC3)nc(C)n12	-14.57%
Cc1ccc(CN2CCCC2(C(N)=O)c2cnccn2)c(C)c1 (stereo not given)	-1.756%
COCCOc1ncccc1CNCc1c(C)nn(C)c1N(C)C	87.98%
CC(C)c1noc(C[S+]([O-])CC(=O)Nc2ccc(F)c(F)c2)n1 (stereo not given)	60.65%
Cc1nn(CCO)c(C)c1CNC1CCCCc2ccccc21 (stereo not given)	11.7%
CS(=O)(=O)c1cccc(OCC(=O)N2CCCC2c2ccc[nH]2)c1 (stereo not given)	58.54%
c1cc(N2CCCCC2)ccc1-c1noc(CN2CCOCC2)n1	5.485%
CCc1cc(NC(=O)C(c2cccc(F)c2)N2CCOCC2)[nH]n1 (stereo not given)	-14.2%
CC(C)C(=O)NCCCNC(=O)Nc1cc(-c2ccccc2)ns1	30.68%
Cn1cncc1CN1CCCC1c1cncc(Oc2ccc(Cl)cc2)n1 (stereo not given)	-20.26%
